Screening results: PubChem BioAssay, National Center for Advancing Translational Sciences (NCATS)
TDP1 cell noCPT = qHTS for Inhibitors of human tyrosyl-DNA phosphodiesterase 1 (TDP1): qHTS in cells in absence of CPT. DT40 Tdp1-/- hTDP1 cells, no CPT, ATP luminescence, 48 h. Potency, µM (series often up to 46.2 µM), usual class: inhibitors. 15% of 420,000 active; further: nearly all actives have a fitted effect of over 55% in size
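Readout: luminescence from CellTiter-Glo after 30 min in the dark at RT. Cells: DT40 Tdp1-/- with stable hTDP1, 400/well. Exposure: compounds alone, ≥48 hr, 37 °C.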
DT40 TDP1 CPT = qHTS for Inhibitors of human tyrosyl-DNA phosphodiesterase 1 (TDP1): qHTS in cells in presence of CPT. chicken DT40 Tdp1-/-;hTDP1 cells + 20 nM CPT, ATP luminescence, 48 h. Potency, µM (highest dose often 46.2 µM), most hits filed as inhibitors. 12% of 420,000 active; further: nearly all actives have a fitted effect of over 55% in size
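Chicken DT40 Tdp1-/- cells stably complemented with human TDP1 were seeded at 400 cells/well in medium containing 20 nM camptothecin, exposed to pin-transferred compounds, and grown at 37 °C for at least 48 hr. Viability was read as ATP luminescence.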
TDP1 inh = qHTS Assay for Inhibitors of Tyrosyl-DNA Phosphodiesterase (TDP1) | Tyrosyl-DNA phosphodiesterase 1 (Homo sapiens), Q9NUW8 | 0.28% of 350,000 active | Potency, µM (doses to about 130 µM), usual class: inhibitors | recombinant TDP1, AlphaScreen DNA substrate cleavage | AID 485290, 2010; further: nearly all actives have a fitted effect of over 40% in size
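Steps: enzyme plus compound, 15 min RT; add biotin/phosphotyrosine-FITC oligonucleotide (15 nM final), react 5 min; add donor/acceptor beads (10 ug/ml final), 10 min; read AlphaScreen. Tdp1 at 1 nM final.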
ClpP mod = qHTS Assay for Activators of ClpP | AID 651965, 2013 | purified B. subtilis ClpP, FRET peptide cleavage, 20 min | 1.9% of 340,000 active | Potency, µM (titrated, usually from 57.5 µM) | ATP-dependent Clp protease proteolytic subunit (Bacillus subtilis (strain 168)), P80244; active means well fitted falling curve with a large enough effect; inconclusive means small, poorly fitted or top-dose-only effect; inactive means no such curve, though single readings can be large or run the other way; further: the source files actives as falling curves though it sought activators and does not explain the sign; nearly all actives have a fitted effect of over 65% in size
Target sequence (P80244 whole entry, looked up): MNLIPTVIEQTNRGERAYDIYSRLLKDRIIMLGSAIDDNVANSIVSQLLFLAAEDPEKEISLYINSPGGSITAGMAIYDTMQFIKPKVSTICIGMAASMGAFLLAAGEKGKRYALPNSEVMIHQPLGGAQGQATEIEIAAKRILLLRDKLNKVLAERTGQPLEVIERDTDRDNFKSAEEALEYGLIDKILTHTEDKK
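Buffer: 100 mM Tris/HCl pH8, 100 mM KCl, 0.05% low protease BSA, 2.5% glycerol, 0.01% Tween-20. ClpP 10 microg/mL final; 20 min RT; delta FRET normalized to ADEP and DMSO controls.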
Hits are given with their value; – = inactive; ? = inconclusive; · = no result shown. This is a sample that favours compounds with a hit; in the whole collection about 17% have one here. Unless noted, the call rests on the fitted dose curve; in most records, active means well fitted curve in the direction sought with a large enough effect; inconclusive means small, poorly fitted or top-dose-only effect, or another doubt; inactive means no such curve, though single readings can be large; an effect the other way counts as inactive or inconclusive.

SMILES	TDP1 cell noCPT	DT40 TDP1 CPT	TDP1 inh	ClpP mod
CCN(CC)c1ccc(-c2nc(-c3ccco3)no2)cc1[N+](=O)[O-]	25.9µM	?	–	–
CC(C)Cn1c(N)c(C(=O)COC(=O)c2cccc(F)c2)c(=O)n(C)c1=O	?	?	–	–
Cc1ccc(NC(=O)CN2C(=O)CCc3cc(S(=O)(=O)N4CCCCC4)ccc32)cc1C	21µM	?	–	–
COc1cccc(NC(=O)Cn2c(=O)n(Cc3nc(-c4ccccc4)no3)c(=O)c3ccccc32)c1	?	–	–	–
COc1ccc(Oc2c(C)oc3c(CN(C)C)c(O)ccc3c2=O)cc1	–	–	–	28.2µM
CN1CCN(S(=O)(=O)c2ccc(N(C)Cc3ccc(C(F)(F)F)cc3)c([N+](=O)[O-])c2)CC1	13µM	10.3µM	–	–
CCc1cccc(NC(=O)Cn2cc(C=O)c3ccccc32)c1	10µM	9.2µM	–	–
Cc1ccc(NC(=O)c2cc(C)nc3c2c(C)nn3-c2cccc(Cl)c2C)c(C)c1	?	?	–	–
O=C(c1cccc(C(F)(F)F)c1)C1CCCN(C(=O)CN2CCOC2=O)C1 (centres undefined)	–	–	–	–
O=c1cc(Nc2ccc3c(c2)OCCO3)[nH]c(=O)n1C1CCCCC1	16µM	15µM	–	–
CC(C)C[C@H]1CNC(=S)N1C[C@H]1CCCN1C[C@H](CC(C)C)N1C[C@H](Cc2ccccc2)N(CCc2ccccc2)C1=S	20.6µM	?	·	–
CC(C)C1C(=O)N(Cc2cn(CCC3OCCO3)nn2)CCS(=O)(=O)N1Cc1ccc(-c2ccc(F)cc2Cl)cc1 (centres undefined)	21µM	?	·	–
C=CCn1c(SCC(=O)c2ccc(O)c(O)c2)nnc1-c1cccc(OC)c1	15µM	15µM	–	–
Cc1ccc(NC(=O)C2CCCN(S(=O)(=O)c3c(C)noc3C)C2)nc1 (centres undefined)	–	–	–	?
Cc1ccc(COC(=O)c2nn(C)c(=O)c3ccccc23)cc1	13µM	?	–	·
COc1ccc(NC(=O)CN2CCN(Cc3ccccc3)S2(=O)=O)c(OC)c1	–	–	–	–
COc1ccc(-c2cn3c(C)c(C(=O)Nc4ccncc4)sc3n2)cc1	5.8µM	3.7µM	–	–
COc1ccc(N(C)S(=O)(=O)c2cccc(C(=O)NC3CCC(C)CC3)c2)cc1 (centres undefined)	16.4µM	?	–	·
COc1cccc(N2CCN(C(=O)C3CCCN(S(=O)(=O)c4ccc(Br)s4)C3)CC2)c1 (centres undefined)	?	?	–	–
Cc1ccc(O)c(N=Nc2ccccc2)n1	16µM	2.9µM	–	–
COc1ccc(OC)c(NC(=O)CSc2nc3nc(C)cc(C)n3n2)c1	–	–	–	–
COc1ccc(S(=O)(=O)Nc2cccc(-c3ccc4nncn4n3)c2)cc1	2.6µM	3.7µM	·	–
COc1ccc(/C(C)=N/Nc2nc3ccccc3nc2C)cc1	23µM	?	·	·
COc1ccccc1CN(C)C(=O)c1cc(-c2cc(OC)c(OC)c(OC)c2)nc2ccccc12	10.3µM	23.1µM	–	·
O=C(Nc1ccc(C(F)(F)F)cc1)C1CC(=O)N(c2ccc3c(c2)OCCO3)C1 (centres undefined)	–	–	–	–
SMILES	TDP1 cell noCPT	DT40 TDP1 CPT	TDP1 inh	ClpP mod
Cn1c(=O)c([N+](=O)[O-])c(N2CCSCC2)c2ccccc21	?	?	–	–
Cc1ccc(NC(=O)CSc2n[nH]c(-c3ccncc3)n2)cc1C	–	–	–	–
CCOc1cc(CNc2ccc3c(c2)CCC3)ccc1O	23µM	?	–	–
Cc1ccc(Cl)c2sc(N3CCN(C(=O)c4ccco4)CC3)nc12	16µM	?	–	–
COc1ccccc1NC(=O)Cn1nnc(C(=O)Nc2ccccc2Br)c1N	–	–	–	–
Cc1ccc(C(c2nnnn2Cc2cccs2)N2CCN(Cc3ccc4c(c3)OCO4)CC2)cc1 (centres undefined)	9.2µM	7.3µM	–	–
Cc1cccn2c(CN3CCNC(=O)CC3)c(C(=O)N(C)CCc3ccccc3)nc12	–	–	·	–
COc1ccc(COC(=O)c2ccc(Br)c(S(=O)(=O)N3CCOCC3)c2)cc1F	?	?	·	–
Oc1ccc2cc(Br)ccc2c1CN1CCCC1	23.1µM	–	–	·
Cc1ccc(S(=O)(=O)N2CCCC(C(=O)Nc3ccc(C(=O)O)cc3)C2)cc1Cl (centres undefined)	–	–	–	·
COc1ccc(-c2c3c(cc(C)[n+]2[O-])oc2ccc(OC)cc23)cc1	?	26µM	–	?
COc1ccccc1C(CNC(=O)c1cccc(S(=O)(=O)N2CCCc3ccccc32)c1)N(C)C (centres undefined)	?	?	·	–
